The target in this test is DNA dC->dU-editing enzyme APOBEC-3G (Homo sapiens) (UniProt Q9HC16). As to the kind of experiment: qHTS for inhibitors of Vif-A3G interactions: Validation (AID 588379). The following applies: Vif-A3G protein interaction assay; series mostly up to 46.1 µM. In a few lines: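 Yellow fluorescence (Ex 488, Em 500-530) of Vif-coexpressing HeLa A3G-eYFP cells, scanned by Acumen cytometer, reports blocked A3G degradation. Cells plated at 700/well overnight at 37 deg C before compound addition, then a further overnight compound incubation at 37 deg C.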
DNA dC->dU-editing enzyme APOBEC-3G (Homo sapiens), sequence (Q9HC16 whole entry, looked up): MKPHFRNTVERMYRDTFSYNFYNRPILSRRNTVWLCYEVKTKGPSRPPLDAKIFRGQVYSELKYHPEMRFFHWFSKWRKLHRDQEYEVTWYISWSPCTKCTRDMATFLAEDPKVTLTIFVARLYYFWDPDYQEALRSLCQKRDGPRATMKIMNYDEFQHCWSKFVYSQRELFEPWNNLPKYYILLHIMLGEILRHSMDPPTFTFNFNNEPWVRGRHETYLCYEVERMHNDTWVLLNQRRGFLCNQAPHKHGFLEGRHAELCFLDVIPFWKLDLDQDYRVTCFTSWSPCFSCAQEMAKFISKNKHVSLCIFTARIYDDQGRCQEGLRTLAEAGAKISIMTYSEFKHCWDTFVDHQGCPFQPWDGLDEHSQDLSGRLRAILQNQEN
Background: In qHTS, concentration-response curves come from the screen itself.

The structures appear in SMILES notation. Activity calls are given as the source filed them. A call without a number means that no potency is given here. Calls follow the shape of the dose curve; as a rule, active = well fitted inhibition curve with a large enough effect; inconclusive = small, poorly fitted or top-dose-only effect; inactive = flat fitted curve, though single readings scatter.

On to `NC(N)=NC(N)=Nc1cccc(Cl)c1`, for which the Potency result was “inactive”.
Then `OC1(c2ccc(Cl)cc2)CCN(Cc2c[nH]c3ccccc23)CC1`, with “inactive”; and `CCCCCC[C@@H]([C@@H](C)O)n1cnc2c(N)ncnc21`, with “inactive”.
The same measure for `c1ccc2nc(C3=NCCN3)ccc2c1`: “inactive”; for `CCc1ccc2c(-c3cccc(Cl)c3)nc(=O)n(CC)c2n1`: “inactive”.
Then `O=C(OCCN1CCOCC1)C1(c2ccccc2)CCCCC1`, with “inactive”; and `CC1CCN(CC[C@H]2CCCN2S(=O)(=O)c2cccc(O)c2)CC1`, with “inactive”.
In the case of `O=C1OC(=O)C2C3CCC(O3)C12` (stereo not given), the Potency result was “inactive”.
Then `CCCn1c(=O)c(C)cn2nc(N)nc12`, with “inactive”.
Then `CC(=O)N[C@@H](Cc1c[nH]c2ccccc12)C(=O)OCc1cc(C(F)(F)F)cc(C(F)(F)F)c1`, with “inactive”; and `NC[C@@H]1O[C@H](c2ccccc2)Cc2c1ccc(O)c2O`, with “inactive”.
`CN1CCc2cc(Cl)c(O)cc2[C@@H](c2ccccc2)C1`: the Potency entry was “inactive”.
With `C=C1C(=O)O[C@@H]2[C@H]3O[C@]3(C)CCC=C(C)CC[C@@H]12`, the Potency result is “inactive”.
The same measure for `CNC(=O)c1cc2c(cn1)[nH]c1ccccc12`: “inactive”.
On to `Cn1cc(C(=O)OCC2CCN(CCNS(C)(=O)=O)CC2)c2ccccc21`, for which the Potency result was “inactive”.
The same measure for `NS(=O)(=O)c1cccc2c1c([N+](=O)[O-])cc1nc(O)c(O)nc12`: “inactive”; for `CN1CCN(c2nc3cc(C(F)(F)F)ccc3n3cccc23)CC1`: “inactive”.
Then `CN(C)CCCc1cc(C(=O)Nc2ccc(-c3ccncc3)cc2)ccc1O`, with “inactive”; and `O=S(=O)(c1cccc2c(Cl)cccc12)N1CCCNCC1`, with “inactive”.
The same measure for `CC(C)NC[C@H](O)COc1ccc(CC(N)=O)cc1`: “inactive”.
